Shown are actives, neighbours in structure and some others; about 1.2% of the full set was active somewhere.
C-LANA FP – inhibitors of KSHV LANA C-terminal domain DNA binding; MBP-C-LANA/FAM-LBS DNA binding, fluorescence polarization; inhibition, % at 9 µM; 0.078% of 340,000 active; AID 504423;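 active = highest replicate inhibition at or above 60% at 9 µM, even if other replicates fall short; inactive = all replicates below 60% inhibition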
GLD-1 RNA inh – GLD-1-TGE RNA interaction inhibition (C. elegans). inhibition, % at 5.96 µM. 0.44% of 320,000 active. purified GLD-1 + fluorescein TGE RNA, fluorescence polarization. AID 2280. Q17339;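 active = percent inhibition above a per-plate cutoff, the plate mean of test compounds plus 3 SD, cut at about 30% in these data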
Target sequence (Q17339 whole entry, looked up): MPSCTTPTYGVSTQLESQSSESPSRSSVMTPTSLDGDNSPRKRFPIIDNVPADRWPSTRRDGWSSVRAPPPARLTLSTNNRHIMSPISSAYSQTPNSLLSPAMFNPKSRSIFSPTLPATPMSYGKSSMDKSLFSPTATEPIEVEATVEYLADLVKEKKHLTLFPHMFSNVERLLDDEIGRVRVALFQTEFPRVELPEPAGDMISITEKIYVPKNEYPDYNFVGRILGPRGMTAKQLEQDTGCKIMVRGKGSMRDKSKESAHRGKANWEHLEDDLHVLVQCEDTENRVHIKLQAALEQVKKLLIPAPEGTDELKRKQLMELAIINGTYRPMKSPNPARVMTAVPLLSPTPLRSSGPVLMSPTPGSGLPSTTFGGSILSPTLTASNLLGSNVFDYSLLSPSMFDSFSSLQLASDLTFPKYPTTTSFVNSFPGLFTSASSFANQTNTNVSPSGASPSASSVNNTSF
Keap1-Nrf2 PPI – disrupts human Keap1 binding to Nrf2 peptide | inhibition, % at 9.4 µM | Q14145 | Keap1 Kelch-Nrf2 peptide fluorescence polarization, 1536-well | 0.15% of 340,000 active; in the data active = inhibition above about 12%; inconclusive = no clear call, values can overlap the other calls; inactive = below about 7.3%;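 note: human Keap1 Kelch domain with fluorescein labeled Nrf2 9mer peptide probe; higher means more block of Keap1 binding to Nrf2 peptide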
MEX-5 binding – C. elegans MEX-5 TCR-2 RNA binding activity. Q9XUB2. MEX-5/FITC-TCR2 RNA binding, fluorescence polarization; active compounds read low. activity score (negative = inhibition of binding), % at 10 µM. 0.38% of 300,000 active;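 active = inhibition past about -25% in most replicates, and total fluorescence under double the plate's negative control median, limit read from the data; inconclusive = replicates evenly split on the limit, or fluorescence at least double controls; inactive = too little inhibition in most replicates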
Bcl-xL primary – inhibitors of human Bcl-xL; Q07817; GST-Bcl-xL / FITC-Bim BH3 peptide fluorescence polarization; inhibition, % at 10.9 µM; 0.7% of 320,000 active;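 active = inhibition above the mean of all tested compounds plus 3 SD, cutoff set per campaign, cut at about 30% in these data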;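 note: inhibitors lower millipolarization by displacing the labeled peptide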
E coli Lon inh – E. coli protease La inhibition; purified E. coli Lon protease, fluorescence polarization; inhibition, % at 7.94 µM; 0.42% of 360,000 active; AID 602123; in the data active = inhibition above about 13%, passing the limit was not always enough
A number is an active result; - = inactive; ? = inconclusive; . = no result shown.

SMILES	C-LANA FP	GLD-1 RNA inh	Keap1-Nrf2 PPI	MEX-5 binding	Bcl-xL primary	E coli Lon inh
O=C(O)C1CC(O)CN1c1nc(Cl)ccc1[N+](=O)[O-] (stereo not given)	-	-	-	-	36.6	-
CC(=O)Nc1ccc(N=Cc2nc(-c3ccc(C)cc3)oc2O)cc1	-	31	-	-31	89	-
CC1CCCCN1CCNC(=O)c1cc2c(=O)n(C)c3ccccc3c2n1C (stereo not given)	-	-	-	-	34	-
COc1ccccc1N1CCN(C(=S)NC(=O)/C=C/c2ccccc2)CC1	-	-	-	-	-	-
COc1ccc(-c2nc3ccccc3nc2-c2ccc(OC)cc2)cc1	-	-	-	-	-	-
COC(=O)C1=C(O)/C(=C\c2ccc(CNS(=O)(=O)c3ccc(Cl)cc3)o2)N=C1C	-	-	-	-	-	-
O=C(/C=C/c1ccc(OCCCF)cc1)Nc1ccnc(-c2cccnc2)n1	-	-	-	-51	-	-
COc1cc2cc(CCCOC(=O)c3ccco3)oc(=O)c2cc1OC	-	-	-	.	-	-
O=C(/C=C/c1ccc(OCCCF)cc1)Nc1ccnc(-c2ccncc2)n1	-	-	-	-	-	-
Cc1ccc2[nH]c(=O)c(C(c3nnnn3CC3CCCO3)N3CCc4ccccc4C3)cc2c1 (stereo not given)	-	-	-	-	-	-
Cc1ccccc1Nc1nc(Cl)c(C=O)s1	-	-	-	-41	-	-
O=C(NCc1ccc(Cl)cc1)[C@@H]1CCCN1S(=O)(=O)c1ccc(Cl)cc1	-	-	-	.	.	-
CCOc1ncccc1C(=O)Nc1cccc(-n2cnnn2)c1C	-	-	-	.	.	-
CC(=O)N1CCN(Cc2cc(=O)oc3cc(C)c(C)cc23)CC1	.	.	.	.	.	-
CCCCN(C(=O)c1ccc(S(=O)(=O)N2CCC(C)CC2)cc1)C1CCS(=O)(=O)C1 (stereo not given)	-	-	-	-	-	-
O=C(Nc1nc2n(n1)C(c1ccccc1)C=C(c1ccccc1)N2)c1ccco1 (stereo not given)	-	-	-	-	-	-
c1ccc(C(c2nnnn2C2CCCCC2)N2CCc3ccccc3C2)nc1 (stereo not given)	-	-	-	-	30.5	-
CC(C)(C)c1cc[n+](C2=C([O-])c3ccccc3C(=O)/C2=N\S(=O)(=O)c2ccccc2)cc1	.	-	.	-	-	-
N#C/C(=C\c1ccc(Cl)c([N+](=O)[O-])c1)c1ccccn1	-	-	-	-	-	-
C=CCOC(=O)c1cc(-c2ccc(/C=C3\C(=O)NC(=O)C(C#N)=C3C)o2)ccc1Cl	81	.	-	.	.	-
CSc1ccc(OC2(C)CCN(Cc3ccc(OC(C)C)cc3)C2)cc1 (stereo not given)	.	.	.	.	.	-
CN(c1ccc(Cl)cc1)c1cc2c(c3c1ccn3C)C1CCC2O1 (stereo not given)	.	.	.	.	.	-
O=C(CCC(=O)N1CCc2ccccc2C1)NCCc1ccc(Cl)cc1	-	-	-	-	-	-
COc1cc(/C=C2/C(=O)NN(c3cccc(C)c3)C2=O)cc([N+](=O)[O-])c1O	-	-	-	-27.1	-	-
O=C1/C(=N\S(=O)(=O)c2cccs2)C([n+]2ccc(CCCc3ccccc3)cc2)=C([O-])c2ccccc21	.	-	.	-40.1	-	-
SMILES	C-LANA FP	GLD-1 RNA inh	Keap1-Nrf2 PPI	MEX-5 binding	Bcl-xL primary	E coli Lon inh
CC1OC(OC2C(OC3C(O[C@H]4CC[C@]5(C)C6C=C[C@]78OC[C@@]9(CC[C@@H](C)[C@H](C)C97)[C@H](O)C[C@@]8(C)[C@]6(C)CC[C@H]5C4(C)C)OC(C)C(O)C3O)OC(CO)C(O)C2O)C(O)C(O)C1O (stereo not given in full)	.	.	.	-	.	.
O=C(C[n+]1cc(Br)cc2ccccc21)c1ccc(Br)cc1	-	-	-	-	58	-
COc1ccc(CCNC(=O)c2sc(=S)n(C)c2N)cc1	-	-	-	-	-	-
COc1ccccc1N1C(C)=CC(=C(C#N)c2nc3ccccc3s2)C=C1C	-	-	-	-38	-	-
O=C(O)CC1CCC1CC(=O)O (stereo not given)	-	.	-	.	.	-
O=C(NC1CC1)C1=C[C@@H](c2c[nH]c3ccccc23)C[C@@H](OCc2ccc(CO)cc2)O1	-	-	-	-	39	-
Cc1cc(C)cc(NC(=S)NCc2ccc3[nH]c4c(c3c2)CCCC4)c1	-	-	-	-	-	-
COc1cccc(-c2cnc(C(O)c3ccc(OC)c(F)c3)[nH]2)c1 (stereo not given)	.	.	.	.	.	-
Nc1nc2ncc(C(=O)c3cc(Cl)cc(Cl)c3O)cc2s1	-	-	-	-	32	-
COc1ccc(CNC(=O)COC(=O)c2ccc(Br)cc2)cc1	-	-	-	-	32.7	-
CC/C(=N/Nc1cccc(C)c1)c1cnnc(SC)n1	-	-	-	-33	46	-
COc1ccccc1-c1cc(C(=O)O)c2c(=O)n(C)c(=O)n(Cc3ccccc3)c2n1	-	-	-	-	-	-
COc1cccc(/C=C/C(=O)OCC(=O)Nc2ccc(Cl)cn2)c1	-	-	-	-	-	14
CN(C)Cc1c(O)ccc2c1O/C(=C\C=C\c1ccccc1)C2=O	-	-	-	?	78	-
Oc1ccc(N2CCN(c3nc(-c4cccs4)nc4ccccc34)CC2)cc1	-	-	-	-	32	-
Cc1ccc2c(c1)C1C=CCC1C(C(=O)O)N2 (stereo not given)	.	-	.	-	62	.
O=C(COC(=O)c1c2c(nc3ccccc13)CCN(Cc1ccccc1)C2)Nc1c(F)cccc1F	-	39	-	-	34	-
Cc1cccc(NC(=S)N2N=CCC2c2ccccc2)c1 (stereo not given)	-	-	-	-	-	-
c1ccc(N2CCN(c3nc(-c4cccs4)nc4ccccc34)CC2)cc1	-	-	-	-	-	-
CCc1ccc(S(=O)(=O)Nc2ccc(O)c3c(=O)cc(-c4ccccc4Cl)oc23)cc1	-	-	-	-	-	-
CN(CCO)c1ccc(-c2nn(C)c(=O)c3ccccc23)cc1[N+](=O)[O-]	-	-	-	-	-	-
CCN(CC)c1ccc(NC(=O)COC(=O)/C=C/c2nc3ccccc3s2)cc1	-	-	-	-	-	-
Cc1cc([N+](=O)[O-])nn1CC(=O)NNC(=S)Nc1ccc([N+](=O)[O-])cc1	-	-	-	-36.9	-	-
CN1CCc2cccc3c2[C@H]1Cc1ccc(O)c(O)c1-3	-	-	-	-84	36	-
Oc1oc(-c2ccccc2)nc1C=Nc1ccccc1	-	-	-	-	-	-
SMILES	C-LANA FP	GLD-1 RNA inh	Keap1-Nrf2 PPI	MEX-5 binding	Bcl-xL primary	E coli Lon inh
Cc1cc2ccccc2n1CCNC(=O)C1CCCC1	-	-	-	.	-	-
COc1ccc(NC(=O)c2sc3nc(-c4cccnc4)ccc3c2N)cc1OC	-	-	-	?	48	-
CCOC(=O)C1=CCN(S(=O)(=O)c2ccc(C)cc2)C1c1cccc(Cl)c1 (stereo not given)	.	.	.	.	.	-
O=C1C=C(O)c2[nH]c(=O)ccc2C1=O	-	.	-	.	.	-
O=C(O)/C=C/C(=O)NCc1ccccn1	-	36	-	-	52	-
CCC1c2ccc(C)n2CCN1C(=O)Nc1ccc(F)cc1 (stereo not given)	-	-	-	-	45	-

Assay outcomes from PubChem BioAssay.
